Source: PubChem BioAssay
The other results are listed elsewhere or left out. Calls of active or inactive are those of the source.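 Rule for the calls, unless noted: active = mean inhibition above about 50% in the one-dose retest (limit read from the data); inactive = the rest.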

Columns and labels:
[1] = target: Sentrin-specific protease 8 (Homo sapiens) (UniProt Q96LD8); assay: SENP8 protease inhibitors, retest, confirmation, biochemical, luminescence, single concentration (AID 488912;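 active = mean inhibition across replicates above about 50%, limit read from the data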); conditions: Recombinant SENP8, Z-RLRGG-aminoluciferin luminescence, 60 min; at 12.5 µM; stronger effect = higher value
[2] = target: Sentrin-specific protease 6 (Homo sapiens) (UniProt Q9GZR1); assay: SENP6 protease inhibitors, confirmation, biochemical, luminescence, single concentration (AID 488915); conditions: recombinant SENP6, Z-RLRGG-aminoluciferin luminescence; at 12.5 µM; stronger effect = higher value
[3] = target: Sentrin-specific protease 7 (Homo sapiens) (UniProt Q9BQF6); assay: SENP7 protease inhibitors, retest, confirmation, biochemical, luminescence, single concentration (AID 488917); conditions: recombinant SENP7, Z-RLRGG-aminoluciferin luminescence, 40 min; at 12.5 µM; stronger effect = higher value
Caspase-3 (Homo sapiens) = Caspase-3 (Homo sapiens) (UniProt P42574); assay: caspase-3 protease inhibitors, confirmation, selectivity assay for SENP inhibitor project, biochemical, single concentration (AID 488918;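 active = mean inhibition above about 50%, limit read from the data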;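 note: plate controls were enzyme with DMSO for no effect and wells without caspase-3 for full effect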); conditions: purified caspase-3, Z-DEVD-aminoluciferin luminescence, 60 min; at 12.5 µM; stronger effect = higher value
[4] = luciferase luminescence interference by compounds, confirmation, artefact control for SENP inhibitor project, biochemical, single concentration, SENP8 reaction pre-completed (AID 488919;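 active = mean inhibition above about 50% when retested at one dose, limit read from the data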;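 note: plate controls were DMSO wells with completed reaction for no effect and substrate without enzyme for full effect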); conditions: Pre-incubated SENP8/Z-RLRGG-aminoluciferin, at 12.5 µM, stronger effect = higher value
[5] = Apaf-1 inhibitors, single-dose retest, confirmation, biochemical, fluorescence, DEVD-Rh110, 20 µM (AID 504614;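 active = mean inhibition of at least 40% at 20 µM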;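 note: plate controls were DMSO wells for no effect and DEVD-CHO caspase inhibitor control wells for full effect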); conditions: reconstituted apoptosome, caspase-3 DEVD-Rh110 fluorescence; at 20 µM; stronger effect = higher value
[6] = Rh110 fluorescence interference by putative Apaf-1 inhibitors, confirmation, artefact control for Apaf-1 inhibitor project, biochemical, 20 µM (AID 504615;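 active = signal rise of 40% or more at 20 µM, treated as a fluorescence artifact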); conditions: quenched caspase reaction, at 20 µM, stronger effect = higher value
[7] = target: Tumor necrosis factor receptor superfamily member 10B (Homo sapiens) (UniProt O14763); assay: caspase-8 TRAIL sensitization, hit retest, confirmation, cell-based, NB7+caspase-8, with/without TRAIL, luminescence panel (AID 651596; in the data active = activity above about 50%); conditions: NB7 neuroblastoma + caspase-8, TRAIL sensitization, luminescence viability, with TRAIL, mean of runs, at 10 µM, stronger effect = higher value
[8] = as above; conditions: NB7 neuroblastoma + caspase-8, without TRAIL, luminescence viability, without TRAIL, mean of runs, at 10 µM
[9] = target: Protein Mdm4 (Homo sapiens) + E3 ubiquitin-protein ligase Mdm2 (Homo sapiens) (UniProt O15151+Q00987); assay: retested Mdm2-MdmX interaction blockers, confirmation, cell-based, luminescence, single concentration, set 2 (AID 504601;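 active = mean inhibition of the luminescence signal across two replicates at or above 26 percent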); conditions: SaOS-2 split-luciferase Mdm2/MdmX complementation, at 8 µM, stronger effect = higher value
[10] = inhibition of Brca1/Bard1 split-luciferase complementation, confirmation, counter-screen for Mdm2/MdmX interaction inhibitor project, luminescence, single concentration (AID 504668; call rule not given here); conditions: Brca1/Bard1 bimolecular luciferase complementation counterscreen, at 8 µM, stronger effect = higher value
[11] = Peg3 promoter reporter inhibitors, retest, confirmation, cell-based, HeLa, luciferase reporter, single concentration (AID 602417;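 active = at 20 µM dose, 40% or more inhibition averaged across four replicates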); conditions: HeLa PEG-Prom luciferase reporter, luminescence, overnight; at 20 µM; stronger effect = higher value
[12] = HIF-2a reporter inhibitor retest, confirmation, luminescence, 786-0 RCC cells (AID 651580;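 active = mean inhibition across four replicates of at least 40 percent at the single tested concentration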); conditions: HIF-2a luciferase reporter luminescence, overnight, at 18.8 µM, stronger effect = higher value
[13] = HIF-1a luciferase reporter signal reduction – MiaPaCa-2 cells, single concentration, counter-screen for HIF-2a inhibitor project, confirmation (AID 651589;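 active = mean inhibition of the reporter signal across four replicates at the single tested dose of 50% or more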); conditions: MiaPaCa-2 HIF-1a luciferase reporter, desferoxamine, overnight; at 18.8 µM; stronger effect = higher value
PEG-3 [14] = target: PEG-3 (UniProt Q6IN02); assay: Peg3 promoter luciferase inhibitors, potency, dose response, cell-based, HeLa, CREF/GAPDH counter-screen panel (AID 624167); conditions: CREF/GAPDH counter-screens; HeLa PEG-Prom luciferase reporter, overnight, run 1, dose range 1, at 100 µM (top of the series) unless noted
PEG-3 [15] = target: PEG-3 (UniProt Q6IN02); assay: as above; conditions: CREF/GAPDH counter-screens; HeLa PEG-Prom luciferase reporter, overnight, run 2, dose range 1, at 100 µM (top of the series) unless noted
Rat fibroblasts (CREF) [16] = assay: as above; conditions: CREF/GAPDH counter-screens; run 1, dose range 1, at 100 µM (top of the series)
Rat fibroblasts (CREF) [17] = assay: as above; conditions: CREF/GAPDH counter-screens; run 2, dose range 1, at 100 µM (top of the series)

Sentrin-specific protease 6 (Homo sapiens), sequence (Q9GZR1 628-1112 limits assumed): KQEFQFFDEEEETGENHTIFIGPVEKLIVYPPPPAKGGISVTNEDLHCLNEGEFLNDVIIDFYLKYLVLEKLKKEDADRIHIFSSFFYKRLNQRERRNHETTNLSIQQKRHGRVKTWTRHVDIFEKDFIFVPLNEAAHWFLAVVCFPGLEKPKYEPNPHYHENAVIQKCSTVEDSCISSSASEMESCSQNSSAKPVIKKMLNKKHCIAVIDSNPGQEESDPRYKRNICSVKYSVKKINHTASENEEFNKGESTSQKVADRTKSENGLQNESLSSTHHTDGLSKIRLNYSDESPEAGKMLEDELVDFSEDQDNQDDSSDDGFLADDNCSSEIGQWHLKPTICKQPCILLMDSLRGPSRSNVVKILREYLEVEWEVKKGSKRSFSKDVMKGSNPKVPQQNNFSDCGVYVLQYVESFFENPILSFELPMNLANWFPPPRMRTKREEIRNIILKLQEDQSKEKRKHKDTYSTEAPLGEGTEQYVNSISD
Caspase-3 (Homo sapiens), sequence (P42574 28-227 limits assumed): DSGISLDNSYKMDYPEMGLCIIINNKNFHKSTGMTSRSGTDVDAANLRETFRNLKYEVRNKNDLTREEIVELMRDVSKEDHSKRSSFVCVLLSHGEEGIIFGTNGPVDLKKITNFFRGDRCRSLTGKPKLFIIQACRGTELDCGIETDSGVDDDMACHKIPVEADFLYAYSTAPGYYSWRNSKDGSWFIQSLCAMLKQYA
Sentrin-specific protease 7 (Homo sapiens), sequence (Q9BQF6 706-1050 limits assumed): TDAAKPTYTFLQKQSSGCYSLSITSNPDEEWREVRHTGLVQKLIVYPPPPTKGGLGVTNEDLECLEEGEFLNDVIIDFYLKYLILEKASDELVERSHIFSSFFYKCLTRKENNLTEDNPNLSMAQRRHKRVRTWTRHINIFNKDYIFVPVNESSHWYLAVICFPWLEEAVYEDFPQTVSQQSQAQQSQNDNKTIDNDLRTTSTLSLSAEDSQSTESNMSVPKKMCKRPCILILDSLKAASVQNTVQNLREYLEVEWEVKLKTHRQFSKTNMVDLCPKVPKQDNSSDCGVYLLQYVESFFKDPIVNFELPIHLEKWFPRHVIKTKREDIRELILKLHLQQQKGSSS
Tumor necrosis factor receptor superfamily member 10B (Homo sapiens), sequence (O14763 whole entry, looked up): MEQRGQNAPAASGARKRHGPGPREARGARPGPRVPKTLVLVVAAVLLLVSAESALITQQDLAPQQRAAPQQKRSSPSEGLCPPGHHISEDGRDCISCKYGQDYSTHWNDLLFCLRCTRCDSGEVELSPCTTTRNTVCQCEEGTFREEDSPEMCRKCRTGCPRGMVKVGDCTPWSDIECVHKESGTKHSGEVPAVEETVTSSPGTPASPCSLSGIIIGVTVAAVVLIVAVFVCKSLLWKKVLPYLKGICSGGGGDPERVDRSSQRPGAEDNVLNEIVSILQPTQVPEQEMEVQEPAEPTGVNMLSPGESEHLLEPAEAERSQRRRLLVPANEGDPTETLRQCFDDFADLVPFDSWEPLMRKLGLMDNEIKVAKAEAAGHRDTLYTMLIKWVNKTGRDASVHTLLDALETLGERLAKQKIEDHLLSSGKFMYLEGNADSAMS
Sentrin-specific protease 8 (Homo sapiens), sequence (Q96LD8 whole entry, looked up): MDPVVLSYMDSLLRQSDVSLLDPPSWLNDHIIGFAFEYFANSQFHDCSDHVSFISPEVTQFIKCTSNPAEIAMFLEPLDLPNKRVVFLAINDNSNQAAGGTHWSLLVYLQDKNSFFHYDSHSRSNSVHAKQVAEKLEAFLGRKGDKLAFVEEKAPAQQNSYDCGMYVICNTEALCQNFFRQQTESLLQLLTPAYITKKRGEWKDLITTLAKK
PEG-3, sequence (Q6IN02 whole entry, looked up): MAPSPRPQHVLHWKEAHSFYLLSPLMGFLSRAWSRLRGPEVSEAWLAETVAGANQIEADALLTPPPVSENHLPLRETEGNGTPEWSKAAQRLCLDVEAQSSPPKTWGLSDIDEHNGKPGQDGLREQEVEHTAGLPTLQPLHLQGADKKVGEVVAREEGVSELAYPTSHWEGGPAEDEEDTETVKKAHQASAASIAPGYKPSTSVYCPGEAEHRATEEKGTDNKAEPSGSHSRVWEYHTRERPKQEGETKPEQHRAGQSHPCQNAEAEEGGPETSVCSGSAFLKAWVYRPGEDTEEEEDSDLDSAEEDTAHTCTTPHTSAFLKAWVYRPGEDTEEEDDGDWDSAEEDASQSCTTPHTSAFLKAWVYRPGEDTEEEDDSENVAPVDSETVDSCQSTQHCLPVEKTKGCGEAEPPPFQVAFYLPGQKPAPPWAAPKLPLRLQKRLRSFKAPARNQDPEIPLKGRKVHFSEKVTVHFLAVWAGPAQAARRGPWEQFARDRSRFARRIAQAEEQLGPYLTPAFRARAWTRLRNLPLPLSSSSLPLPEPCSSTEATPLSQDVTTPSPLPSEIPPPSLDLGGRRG
Protein Mdm4 (Homo sapiens) + E3 ubiquitin-protein ligase Mdm2 (Homo sapiens), sequence (O15151 whole entry, looked up): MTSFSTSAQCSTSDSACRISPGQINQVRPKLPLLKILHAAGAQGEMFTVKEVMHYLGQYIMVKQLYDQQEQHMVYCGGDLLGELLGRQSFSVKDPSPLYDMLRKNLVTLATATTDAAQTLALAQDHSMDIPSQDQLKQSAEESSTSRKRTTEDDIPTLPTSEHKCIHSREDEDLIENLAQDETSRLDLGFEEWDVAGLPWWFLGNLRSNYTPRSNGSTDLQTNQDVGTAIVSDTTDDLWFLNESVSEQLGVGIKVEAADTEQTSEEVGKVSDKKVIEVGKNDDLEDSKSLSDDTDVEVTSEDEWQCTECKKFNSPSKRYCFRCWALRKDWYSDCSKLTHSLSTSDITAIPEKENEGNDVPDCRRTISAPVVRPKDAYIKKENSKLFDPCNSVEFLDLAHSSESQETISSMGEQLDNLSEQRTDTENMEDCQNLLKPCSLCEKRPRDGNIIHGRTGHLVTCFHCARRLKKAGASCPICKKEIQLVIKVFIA
Protein Mdm4 (Homo sapiens) + E3 ubiquitin-protein ligase Mdm2 (Homo sapiens), sequence (Q00987 whole entry, looked up): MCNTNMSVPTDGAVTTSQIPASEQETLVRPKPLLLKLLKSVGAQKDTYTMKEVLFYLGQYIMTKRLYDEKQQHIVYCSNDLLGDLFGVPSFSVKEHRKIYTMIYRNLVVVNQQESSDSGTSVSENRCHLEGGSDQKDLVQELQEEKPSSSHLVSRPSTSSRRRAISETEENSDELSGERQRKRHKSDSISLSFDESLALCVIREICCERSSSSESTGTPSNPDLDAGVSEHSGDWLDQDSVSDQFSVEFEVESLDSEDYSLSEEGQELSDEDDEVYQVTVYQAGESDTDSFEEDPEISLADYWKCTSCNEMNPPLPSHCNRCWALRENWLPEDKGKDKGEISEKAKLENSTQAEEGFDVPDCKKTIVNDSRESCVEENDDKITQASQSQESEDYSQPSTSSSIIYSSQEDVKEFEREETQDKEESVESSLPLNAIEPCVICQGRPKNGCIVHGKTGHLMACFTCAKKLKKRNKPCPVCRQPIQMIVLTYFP

Cc1c(Cl)cccc1NC(=O)Nc1ccc(C(=O)N2CCCC2)cc1
active: inhibition [3] 77.1% | inhibition (Caspase-3 (Homo sapiens)) 60.3%
inactive: inhibition [1] 20.5% | inhibition [2] 43% | inhibition [4] 11.4%

CC1=NN(C(N)=S)C(=O)C1N=Nc1cc(Cl)ccc1Cl (stereo not drawn)
inactive: inhibition [1] -5.4% | inhibition [2] -1.7% | inhibition [3] 1.9% | inhibition (Caspase-3 (Homo sapiens)) -1.2% | inhibition [4] 1.2%

Cc1[nH][nH]c(=O)c1C(c1ccc(-c2ccc(Cl)cc2)o1)c1c(C)[nH][nH]c1=O
inactive: inhibition [1] -6.8% | inhibition [2] 16% | inhibition [3] 2.9% | inhibition (Caspase-3 (Homo sapiens)) 7.2% | inhibition [4] 1.7% | inhibition [5] 18% | activation (fluorescence interference) [6] -1.73%

CCCc1cc(=O)oc2c(C)c(OCC(=O)Nc3ccccn3)ccc12
inactive: inhibition [1] 18.2% | inhibition [2] 14.4% | inhibition [3] 23.3% | inhibition (Caspase-3 (Homo sapiens)) 39.2% | inhibition [4] 11.8%

c1ccc(CN=C2Nc3ccccc3CS2)nc1
active: inhibition [3] 74.7% | inhibition (Caspase-3 (Homo sapiens)) 76.5% | inhibition [4] 57.5%
inactive: inhibition [1] 48.6% | inhibition [2] 41.9%

CC(=O)N1C(=O)/C(=C2\SC(=S)N(NC(=O)c3ccc(O)cc3)C2=O)c2ccccc21
inactive: inhibition [1] 25.6% | inhibition [3] 25.2% | inhibition (Caspase-3 (Homo sapiens)) 10.3% | inhibition [4] 3.7%
active: inhibition [2] 79.1%

Cc1cccc(OC(=O)c2sc3ncn(C)c(=O)c3c2C)c1
inactive: inhibition [1] 1.1% | inhibition [2] 0.1% | inhibition [3] 17.1% | inhibition (Caspase-3 (Homo sapiens)) 14.4% | inhibition [4] -2.4%

COc1ccccc1C(=O)Nc1ccc(NC(=O)c2ccco2)c(C)c1
inactive: inhibition [1] 45.3% | inhibition [2] 47.1%
active: inhibition [3] 81.2% | inhibition (Caspase-3 (Homo sapiens)) 82.5% | inhibition [4] 58.6%

C/C(=N\NC(=O)CNc1cccc2ccccc12)c1ccc(Br)s1
inactive: inhibition [1] -9.7% | inhibition [2] -9.8% | inhibition [3] -3.4% | inhibition (Caspase-3 (Homo sapiens)) -2.4% | inhibition [4] -7.4% | inhibition [5] 13.9% | activation (fluorescence interference) [6] 3.87%

Cc1[nH]n(-c2ccc([N+](=O)[O-])cc2)c(=O)c1C=NCCN1CCN(C(=O)c2ccccc2F)CC1
inactive: inhibition [1] 20.7% | inhibition [2] 17.1% | inhibition [3] 3.9% | inhibition (Caspase-3 (Homo sapiens)) 37.1% | inhibition [4] 49.3%

Cc1nn2cc(-c3ccc(Cl)cc3)cnc2c1Br
inactive: inhibition [1] 17.8% | inhibition [2] 15.7% | inhibition [3] 30.8% | inhibition (Caspase-3 (Homo sapiens)) 28.5% | inhibition [4] 9%

Cn1cccc1C(=O)OCC(=O)c1ccc(Br)s1
active: inhibition [1] 78.3% | inhibition [2] 78.3% | inhibition [3] 95.5% | inhibition (Caspase-3 (Homo sapiens)) 77.3% | inhibition [4] 54.7%

COc1cccc(C(=O)Nc2ccc(NC(=O)c3ccco3)cn2)c1
active: inhibition [1] 53.1% | inhibition [2] 51% | inhibition [3] 82.4% | inhibition (Caspase-3 (Homo sapiens)) 76.1% | inhibition [4] 62.4%

Cc1ccc(O)c(CNc2nc3ccccc3n2C)c1
inactive: inhibition [1] -5% | inhibition [2] -7.9% | inhibition [3] 7.6% | inhibition (Caspase-3 (Homo sapiens)) 8.9% | inhibition [4] -0.5%

O=C(/C=C/c1ccc2c(c1)OCCO2)c1ccc(O)cc1
active: inhibition [1] 68.6% | inhibition [2] 59% | inhibition [3] 72.1% | inhibition (Caspase-3 (Homo sapiens)) 54.3% | inhibition [4] 86.9%
45.6%: activity [8]
41%: activity [7]

O=C1[C@H]2[C@@H](c3ccc(F)cc3)N3C(=O)N(c4ccc(C(F)(F)F)cc4)C(=O)[C@@]3(Cc3ccccc3)[C@H]2C(=O)N1C1CCCCC1
active: inhibition [9] 101%

Cc1cnc(NC(=O)c2ccccn2)s1
64.5%: activity [8]
63.5%: activity [7]
active: inhibition [1] 74.2% | inhibition [2] 75.6% | inhibition [3] 92.3% | inhibition (Caspase-3 (Homo sapiens)) 91.7% | inhibition [4] 67.2%

CN(c1ccc2nc3ccccc3c(=O)n2n1)C1CCCCC1
86.2%: inhibition (PEG-3 [15])
active: inhibition [1] 94.2% | inhibition [2] 94.5% | inhibition [3] 101% | inhibition (Caspase-3 (Homo sapiens)) 96.3% | inhibition [4] 77.2% | inhibition [10] 27.7% | inhibition [11] 78.8% | inhibition [12] 91.2% | inhibition [13] 97.8%
98.9%: inhibition (Rat fibroblasts (CREF) [17])
98.4%: inhibition (Rat fibroblasts (CREF) [16])
98.5%: inhibition (PEG-3 [14])

COc1ccc(-c2cn3ccsc3n2)cc1
active: inhibition [1] 55.5% | inhibition [2] 51.2% | inhibition [3] 81.3% | inhibition (Caspase-3 (Homo sapiens)) 74.4% | inhibition [4] 56.3%
54.6%: activity [8]
64.2%: activity [7]

Cn1c(NC(=O)c2ccccc2)nc2ccccc21
61.1%: activity [8]
50.4%: activity [7]
active: inhibition [1] 55.5% | inhibition [2] 61.6% | inhibition [3] 89.8% | inhibition (Caspase-3 (Homo sapiens)) 83.7% | inhibition [4] 65.2%

O=C(Nc1ccccc1)c1ccc2c(c1)OCCCO2
active: inhibition [1] 78.5% | inhibition [2] 77.7% | inhibition [3] 94.2% | inhibition (Caspase-3 (Homo sapiens)) 90% | inhibition [4] 81.9%
79.9%: activity [7] | activity [8]
